From the supplement of paper PMC6522484
± gives the standard deviation of the averaged measurements.

Experiments:
DLD1 [1] = assay: cell viability (CellTiter-Glo) relative to plate median (fraction of plate median); higher = more viable cells; conditions: 5 µM; treatment time 24 h; reporter: 7TFP
In short: (§1)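 Each entry is a luminescence signal normalised to the plate median, averaged over independent replicates. The replicate count was two, and the cells were colorectal cancer lines with stable lentiviral TCF/Wnt firefly luciferase reporters exposed to library compounds at a final 5 µM for 24 h. Firefly luciferase and CellTiterGlo were measured on parallel plates.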

HCT116 = assay: as above; conditions: 5 µM; treatment time 24 h; reporter: TCF4/Wnt
In short: as §1

SW480 [2] = assay: as above; conditions: 5 µM; treatment time 24 h; reporter: 7TFP
In short: as §1

DLD1 [3] = assay: TCF/Wnt firefly luciferase reporter signal relative to plate median (fraction of plate median); higher = higher Wnt reporter signal; conditions: 5 µM; treatment time 24 h; reporter: 7TFP
In short: as §1

SW480 [4] = assay: as above; conditions: 5 µM; treatment time 24 h; reporter: 7TFP
In short: as §1

Row | Structure (SMILES) | cell viability (DLD1 [1]) | cell viability (HCT116) | cell viability (SW480 [2]) | TCF/Wnt firefly luciferase reporter signal (DLD1 [3]) | TCF/Wnt firefly luciferase reporter signal (SW480 [4])
1 | CN1CCc2cccc3c2[C@H]1Cc1ccc(O)c(O)c1-3 | 0.957 ± 0.06 | 1.04 ± 0.088 | 0.992 ± 0.025 | 1.1 ± 0.057 | 0.978 ± 0.088
2 | CCCCc1nc(Cl)c(CO)n1Cc1ccc(-c2ccccc2-c2nnn[nH]2)cc1 | 0.909 ± 0.09 | 0.921 ± 0.052 | 1.02 ± 0.045 | 1.08 ± 0.25 | 0.715 ± 0.37
3 | FC(F)(F)COCC(F)(F)F | 0.944 ± 0.047 | 0.922 ± 0.041 | 0.99 ± 0.029 | 0.762 ± 0.016 | 0.825 ± 0.1
4 | O=c1cc(-c2cccc(O)c2)oc2ccc(O)cc12 | 1.05 ± 0.09 | 0.98 ± 0.0057 | 1 ± 0.036 | 1.19 ± 0.16 | 1.19 ± 0.14
5 | C=CC(N)CCC(=O)O (stereo not given) | 1.06 ± 0.021 | 0.934 ± 0.086 | 1.06 | 0.952 ± 0.21 | 1.06 ± 0.092
6 | O=C(Oc1ccccc1C(=O)O)c1ccccc1O | 1.02 ± 0.014 | 0.961 ± 0.054 | 1.03 ± 0.014 | 1.06 ± 0.14 | 1.02 ± 0.18
7 | CC(C)C[C@H](NC(=O)[C@@H]1CCCN1)C(=O)N1CCNC(=O)C1=O [Prolyl-leucyl-diketopiperazine] | 1.02 ± 0.035 | 0.993 ± 0.011 | 0.984 ± 0.0042 | 1.04 ± 0.13 | 1.025 ± 0.0071
8 | CC(=O)O[C@H]1C[C@@H](OC(C)=O)C(C)(C)C2C[C@@H](O)[C@]3(C)C(CC[C@@]4(C)[C@H](c5ccoc5)OC(=O)[C@H]5O[C@]543)[C@]21C (stereo not given in full) | 1.04 ± 0.042 | 1.06 ± 0.014 | 1.01 ± 0.073 | 0.977 ± 0.033 | 1.02 ± 0.061
9 | O=C(O)c1cc(=O)c2ccccc2o1 | 0.859 ± 0.082 | 0.961 ± 0.11 | 0.987 ± 0.014 | 0.909 ± 0.12 | 0.993 ± 0.011
10 | NNc1nncc2ccccc12 | 1.055 ± 0.0071 | 1.06 ± 0.057 | 1.055 ± 0.0071 | 1.23 ± 0.25 | 1.28 ± 0.17
11 | CC(=O)O[C@]1(C(C)=O)CC[C@H]2[C@@H]3C=C(Cl)C4=CC(=O)[C@@H]5C[C@@H]5[C@]4(C)[C@H]3CC[C@@]21C | 1 ± 0.035 | 0.96 ± 0.086 | 0.948 ± 0.0028 | 0.81 ± 0.052 | 0.923 ± 0.22
12 | O=c1c(O)c(-c2ccc(O)c(O)c2)oc2cc(O)cc(O)c12 | 0.9445 ± 0.00071 | 0.9265 ± 0.0021 | 1 ± 0.036 | 0.936 ± 0.062 | 0.983 ± 0.067
13 | COc1ccc2[nH]c([S+]([O-])Cc3ncc(C)c(OC)c3C)nc2c1 (stereo not given) | 0.971 ± 0.084 | 1.01 ± 0.048 | 0.978 ± 0.06 | 1.09 ± 0.05 | 1.06 ± 0.11
14 | CCc1cc(C(N)=S)ccn1 | 0.964 ± 0.035 | 1.02 ± 0.028 | 0.987 ± 0.0071 | 1.07 ± 0.078 | 1.09 ± 0.028
15 | CC(=O)C[C@@H]1C[C@H](O)c2c(O)cccc2C1=O [Bhimanone] | 1.06 ± 0.035 | 1.03 ± 0.035 | 1.05 ± 0.14 | 1.11 ± 0.035 | 1.12 ± 0.057
16 | C[C@@H]1CC[C@]2(C(=O)O[C@@H]3O[C@H](CO)[C@@H](O)[C@H](O)[C@H]3O)CC[C@]3(C)C(=CC[C@@H]4[C@@]5(C)C[C@@H](O)[C@H](O)[C@@](C)(CO)[C@@H]5CC[C@]43C)[C@@H]2[C@]1(C)O [Nigaichigoside F1] | 1.17 ± 0.11 | 1.02 ± 0.072 | 1.05 ± 0.042 | 1.08 ± 0.028 | 1.06 ± 0.24
17 | COc1cc2ccc(=O)oc2cc1O | 1.09 ± 0.064 | 1.09 | 1.12 ± 0.085 | 0.999 ± 0.059 | 0.892 ± 0.12
18 | COc1ccc2cc1Oc1ccc(cc1)C[C@H]1c3c(cc4c(c3Oc3cc5c(cc3OC)CCN(C)[C@@H]5C2)OCO4)CCN1C | 1.02 ± 0.052 | 0.934 ± 0.052 | 1.14 ± 0.035 | 1 ± 0.054 | 1.05 ± 0.028
19 | C=C1[C@@H]([C@@]2(C)C=CC(=O)C(C)(C)[C@@H]2CC(=O)OC)CC[C@@]2(C)[C@H](c3ccoc3)OC(=O)[C@H]3O[C@]132 | 0.94 ± 0.021 | 1.01 ± 0.039 | 1.02 ± 0.021 | 0.978 ± 0.19 | 0.996 ± 0.048
20 | NC(=O)c1ccccc1O | 1.07 ± 0.014 | 0.991 ± 0.056 | 0.972 ± 0.014 | 0.993 ± 0.096 | 0.81 ± 0.12
21 | COc1c2ccoc2nc2c(OC)c(OCC(O)C(C)(C)O)ccc12 (stereo not given) | 1.02 ± 0.038 | 1 ± 0.014 | 1 ± 0.013 | 1.03 ± 0.047 | 1.02 ± 0.057
22 | COC(=O)C(N)CS (stereo not given) | 0.972 ± 0.054 | 0.965 ± 0.092 | 1 ± 0.036 | 0.836 ± 0.039 | 0.91 ± 0.03
23 | CN[C@@H]1[C@@H](O)[C@@H](O[C@@H]2[C@@H](O)[C@H](O[C@H]3OC(CN)=CC[C@H]3N)[C@@H](N)C[C@H]2N)OC[C@]1(C)O | 1.04 | 0.9635 ± 0.0092 | 1.07 ± 0.042 | 0.933 ± 0.17 | 0.97 ± 0.085
24 | C/C=C/C=C/[C@@H]1O[C@](O)([C@H](CC)C(=O)NC/C=C/C=C(\C)[C@@H](OC)[C@@H](C)[C@@H]2O[C@H](/C=C/C=C/C=C(\C)C(=O)c3c(O)ccn(C)c3=O)[C@H](O)[C@@H]2O)C[C@H](O)C1(C)C (single isomer, unassigned; isomere) [Heneicomycin (Isomere)] | 0.948 ± 0.037 | 1.04 ± 0.14 | 1.035 ± 0.0071 | 1.05 ± 0.064 | 1.03 ± 0.021
25 | CC(=O)O[C@H]1C[C@@H](OC(C)=O)C(C)(C)[C@@H]2C[C@@H](OC(C)=O)[C@]3(C)[C@H](CC[C@@]4(C)[C@H](c5ccoc5)OC(=O)[C@H]5O[C@@]534)[C@@]12C | 1.11 ± 0.14 | 1.18 ± 0.028 | 1.15 ± 0.042 | 1.07 ± 0.12 | 1.04 ± 0.021
26 | COc1ccc(-c2cc(=O)c3c(O)cc(O)cc3o2)cc1 | 1.03 ± 0.08 | 0.935 ± 0.019 | 1.05 ± 0.064 | 0.912 ± 0.026 | 1.01 ± 0.091
27 | COC(=O)/C=C/C(C)=C\C=C\C(C)=C\C=C\C=C(C)\C=C\C=C(C)\C=C\C(=O)O | 1.05 ± 0.057 | 1.05 ± 0.028 | 0.968 ± 0.046 | 0.981 ± 0.042 | 0.997 ± 0.047
